Results filed as inconclusive are left out. Values without a mark were called inactive. Activity calls are given as the source filed them. Unless noted, the call rests on the fitted dose curve; in most records, active means well fitted curve in the direction sought with a large enough effect in the repeat runs; inconclusive means weak or mixed curves; inactive means no such curve, though single readings can be large; an effect the other way counts as inactive or inconclusive.

Here are results for 11 molecules from PubChem BioAssay (Tox21).

A short description of experiment [1]: qHTS assay to identify small molecule agonists of the vitamin D receptor (VDR) signaling pathway - cell viability counter screen (AID 743224). Further: nearly all actives have a fitted effect of over 50% in size. Further: potency means the concentration at half of the fitted maximal effect. In outline:
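Counter screen run in the same wells as the VDR-bla reporter assay: CellTiter-Glo luminescence, 30 min at room temperature, after 16 h compound treatment at 37C of cells pre-plated for 4 h.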
A general note: In qHTS, concentration-response curves come from the screen itself.

Experiment [2] is described as follows: qHTS assay to identify small molecule antagonists of the vitamin D receptor (VDR) signaling pathway - cell viability counter screen (AID 743225). Further: nearly all actives have a fitted effect of over 50% in size. Further: potency means the concentration at half of the fitted maximal effect. An outline of the steps:
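Cytotoxicity toward the VDR-bla HEK 293T line was scored by ATP-based CellTiter-Glo luminescence, read in the wells already used for the beta-lactamase readout after 16 h compound treatment under 3 nM 1-alpha,25-dihydroxyvitamin D3 stimulation.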

The nature of experiment [3]: qHTS assay to identify small molecule agonists of the NFkB signaling pathway (AID 1159509; active means well fitted curve in the direction sought with a large enough effect in the signal ratio in the repeat runs, not every such curve was filed as active; the % refers to the signal ratio; further: series mostly up to about 61 µM; on the % scale 0 is the no-effect control and ±100 the full control effect). An outline of the steps:
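Readout: FRET fluorescence, 405 nm excitation, 460/530 nm emission; beta-lactamase expression disrupts FRET. Cells: ME-180 stably carrying NF-kB-driven bla reporter. Compound exposure 5 hr, 37 C, 5% CO2.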

The target in experiment [4] is Nuclear receptor ROR-gamma (Homo sapiens) (UniProt P51449). Description: qHTS assay to identify small molecule antagonists of the retinoid-related orphan receptor gamma (ROR-gamma) signaling pathway (AID 1159521; further: nearly all actives have a fitted effect of over 50% in size; further: potency means the concentration at half of the fitted maximal effect). An outline of the steps:
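Readout: ONE-Glo luciferase luminescence, 30 min at room temperature. System: Tet-on RORγ CHO, RORE-LUC. Sequence: compound 2 h, doxycycline 1 uM final, 16 h at 37 C.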

The nature of experiment [5]: qHTS assay to identify small molecule agonists of the RXR signaling pathway - cell viability counter screen (AID 1159529). Further: nearly all actives have a fitted effect of over 50% in size. Further: potency means the concentration at half of the fitted maximal effect. An outline of the steps:
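Tox21 10K compounds were tested for cytotoxicity against GeneBLAzer RXR-alpha HEK 293T cells grown in 2% charcoal-stripped FBS. Exposure lasted 16 hr at 37 C, 5% CO2; viability read by CellTiter-Glo luminescence.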

Experiment [6] can be described thus: qHTS assay to identify small molecule antagonists of the retinoic acid receptor (RAR) signaling pathway (AID 1159552; further: nearly all actives have a fitted effect of over 50% in size; further: potency means the concentration at half of the fitted maximal effect). In outline:
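Overnight-plated C3RL4 reporter cells get compound, then retinol to 1 uM final; plates sit 6 hr at 37 C, 5% CO2. A luciferase reagent is added and light output recorded after 30 min at room temperature.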

Experiment [7] in a line: qHTS assay to identify small molecule agonists of the retinoic acid receptor (RAR) signaling pathway (AID 1159553). Further: potency means the concentration at half of the fitted maximal effect. In outline:
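Luminescence was measured 30 min after luciferase reagent addition at room temperature. Before that, C3RL4 reporter cells (1,000 per well, plated overnight) were treated with compound for 6 hr at 37 C and 5% CO2.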

A short description of experiment [8]: qHTS assay to identify small molecule antagonists of the retinoid-related orphan receptor gamma (ROR-gamma) signaling pathway - cell viability counter screen (AID 1159520). Further: nearly all actives have a fitted effect of over 50% in size. Further: potency means the concentration at half of the fitted maximal effect. An outline of the steps:
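Tet-on ROR gamma CHO cells (1,000/well) were plated 4 hr, given compounds in DMSO for 2 hr at 37 C, then induced with 1 uM final doxycycline for 16 hr. Viability was read as ATP by CellTiter-Glo luminescence after 30 min.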

Experiment [9] can be described thus: qHTS assay to identify small molecule agonists of the AP-1 signaling pathway - cell viability counter screen (AID 1159525; calls by dose curve; further: nearly all actives have a fitted effect of over 55% in size). In outline: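 Each titration point was normalised to DMSO and tetra n-octyl ammonium bromide controls. The read was Cell Titer Glo luminescence after 30 min at RT, following 5 h compound exposure of ME-180 AP-1-bla cells at 37 °C.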
The nature of experiment [10]: qHTS assay to identify small molecule antagonists of the retinoid acid receptor (RAR) signaling pathway - cell viability counter screen (AID 1159551). Further: nearly all actives have a fitted effect of over 35% in size. Further: potency means the concentration at half of the fitted maximal effect. In outline: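 Cytotoxicity counter screen: ATP content quantified by CellTiter-Glo luminescence in C3RL4 cells treated 6 hr at 37 C with compound and retinol (1 uM final). Cells plated at 1,000/well and cultured overnight before dosing.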

Experiment [11] can be described thus: qHTS assay to identify small molecule antagonists of the estrogen related receptor (ERR) signaling pathway - cell viability counter screen (AID 1224818). Further: series mostly up to about 46 µM; on the % scale 0 is the no-effect control and ±100 the full control effect. An outline of the steps: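 Cytotoxicity counter screen: fluorescence from CellTiter-Fluor, added after 17.5 h compound exposure at 37 C and read 30 min later. ERR cell line seeded at 2,000 cells/well, preincubated 6 h before dosing.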

Experiment [12] in a line: qHTS assay to identify small molecule antagonists of the estrogen related receptor (ERR) signaling pathway (AID 1224819). An outline of the steps:
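LOPAC library screened for antagonism as reduced One-Glo luminescence in ERR reporter cells (2,000/well). Compounds were added after 6 h pre-incubation and left 18 h at 37C; reading followed a 30 min room-temperature reagent step.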

Experiment [13] can be described thus: qHTS assay to identify small molecule agonists of the estrogen related receptor (ERR) signaling pathway (AID 1224820). Further: on the % scale 0 is the no-effect control and ±100 the full control effect. In outline:
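Luminescence readout (One-Glo, 30 min RT) from NTP-supplied ERR cell line exposed to compounds for 18 h at 37 C. Cells seeded 2,000 per well and pre-incubated 6 h before pin-tool compound transfer.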

Experiment [14] deals with estrogen-related receptor alpha (ERRalpha) with PGC-1alpha coactivator, human. Description: qHTS assay to identify small molecule antagonists of the estrogen related receptor signaling pathway with the pleiotropic PPARgamma coactivator (PGC) (AID 1224821; calls by dose curve). In outline: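 PGC/ERR reporter cells; 6 h pre-incubation 37 C/5% CO2; pin-tool compound in DMSO, 18 h 37 C; One-Glo added, 30 min RT; luminescence read. qHTS antagonist mode.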

The nature of experiment [15]: qHTS assay to identify small molecule antagonists of the estrogen related receptor signaling pathway with the pleiotropic PPARgamma coactivator (PGC) cell viability counter screen (AID 1224822; further: series mostly up to about 46 µM; on the % scale 0 is the no-effect control and ±100 the full control effect). In outline:
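Viability counter-screen read by fluorescence intensity after 30 min with CellTiter-Fluor at 37 C; PGC/ERR reporter cells were exposed to compounds for 17.5 h at 37 C following a 6 h preincubation.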

Experiment [16] is described as follows: qHTS assay to identify small molecule agonists of the endoplasmic reticulum stress response signaling pathway - cell viability counter screen (AID 1159517; calls by dose curve). In outline: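 Cytotoxicity of test compounds toward ESRE-bla HeLa cells was assessed after 5 hr exposure. The luminescent CellTiter-Glo signal was measured 30 min after reagent addition.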
Experiment [17] can be described thus: qHTS assay to identify small molecule agonists of the AP-1 signaling pathway (AID 1159526; calls by dose curve; further: on the % scale 0 is the no-effect control and ±100 the full control effect).
A short description of experiment [18]: qHTS assay to identify small molecule agonists of the NFkB signaling pathway - cell viability counter screen (AID 1159515; calls by dose curve; further: series mostly up to about 61 µM; on the % scale 0 is the no-effect control and ±100 the full control effect; nearly all actives have a fitted effect of over 55% in size). An outline of the steps: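 Read by CellTiter-Glo luminescence (30 min, room temperature) in the wells also used for the beta-lactamase FRET read. ME-180 NFkB-bla cells at 2,000 per well were plated overnight, then exposed to compound for 5 hr at 37 C.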

Experiment [19] in a line: qHTS assay to identify small molecule agonists of the endoplasmic reticulum stress response signaling pathway (AID 1159516; active means well fitted activation curve with a large enough effect in the signal ratio in the repeat runs, not every such curve was filed as active; the % refers to the signal ratio; further: on the % scale 0 is the no-effect control and ±100 the full control effect). An outline of the steps: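 Ratiometric FRET readout (405 nm excitation; 460 and 530 nm emission) of a beta-lactamase gene driven by the ER stress response element, after 2 hr substrate loading. HeLa ESRE-bla cells were seeded overnight and treated with compounds for only 5 hr at 37 C.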

Experiment [20] concerns the target Retinoic acid receptor RXR-alpha (Homo sapiens) (UniProt P19793). Description: qHTS assay to identify small molecule agonists of the RXR signaling pathway (AID 1159527; calls by dose curve; further: on the % scale 0 is the no-effect control and ±100 the full control effect; nearly all actives have a fitted effect of over 35% in size). An outline of the steps:
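Reporter activation is measured as beta-lactamase activity via FRET substrate cleavage (emission 460/530 nm) in HEK 293T cells expressing an RXR-alpha-driven bla construct, following 16 hr compound exposure at 37 C.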

Chain of Retinoic acid receptor RXR-alpha (Homo sapiens) (P19793 whole entry, looked up): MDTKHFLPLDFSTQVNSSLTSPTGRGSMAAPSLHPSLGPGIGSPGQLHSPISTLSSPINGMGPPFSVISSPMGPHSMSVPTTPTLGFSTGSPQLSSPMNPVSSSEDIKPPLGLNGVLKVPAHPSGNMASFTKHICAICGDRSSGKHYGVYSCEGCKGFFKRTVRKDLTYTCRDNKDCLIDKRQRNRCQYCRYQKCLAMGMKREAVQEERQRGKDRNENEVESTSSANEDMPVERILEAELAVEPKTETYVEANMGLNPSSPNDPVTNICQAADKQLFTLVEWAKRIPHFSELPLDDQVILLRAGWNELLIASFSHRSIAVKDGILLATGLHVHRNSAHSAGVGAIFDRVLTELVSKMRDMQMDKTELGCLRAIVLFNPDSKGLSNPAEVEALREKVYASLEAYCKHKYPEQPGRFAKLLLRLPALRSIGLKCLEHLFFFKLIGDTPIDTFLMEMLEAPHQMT

For the molecule `COc1ccc2cc(S(=O)(=O)N[C@H](CC(=O)N[C@H](Cc3ccc(CN4[C@H](C)CCC[C@@H]4C)cc3)C(=O)N(C)C(C)C)c3ccc4c(c3)OCO4)ccc2c1`, the Potency in experiment [1] was 52 µM (active); in experiment [2], 20.7 µM (active); in experiment [4], 13 µM (active); in experiment [5] it was 2.32 µM (active); in experiment [6] it was 51.6 µM (active). For the same molecule, in experiment [3], the molecule was classed as inactive. Also, in experiment [7], the Potency entry was “inactive”.
Consider `CN[C@H]1CC[C@@H](c2ccc(Cl)c(Cl)c2)c2ccccc21`, for which the Potency in experiment [1] was 13.3 µM (active); in [2], 23.9 µM (active); in experiment [6], 26.6 µM (active). Besides, the outcome in experiment [3], in experiment [11], in [13] and in experiment [14] was inactive. The Potency entry in experiment [8], in [4], in experiment [9], in experiment [10], in experiment [12] and in [15] was “inactive” each time.
Take `COc1cccc(O)c1O`: the Potency in [1] is 57.1 µM (active); in experiment [4] it was 63.5 µM (active); in experiment [6], 56.6 µM (active). In addition, the Potency result in experiment [2], in [16], in [9], in [5] and in [10] was “inactive” in each case. The result in experiment [3] was inactive.
As for `Nc1ccc2c(c1)CN1C(=O)c3ccccc3C1=N2`, the Potency entry in [1], in [2] and in experiment [16] was “inactive” throughout. In experiment [3], the call was inactive. Besides, in experiment [4], the activity change, negative = inhibition was -8.87% [at 19 µM]. For the same molecule, the activation in experiment [17] is -1.9% [at 15.8 µM]. Moreover, the Potency was 14.6 µM (active) in [10] and 0.366 µM (active) in experiment [7]. Besides, in experiment [6], the activity, negative = inhibition was -41% [at 19 µM].
Regarding `Cc1ncc([N+](=O)[O-])n1CCO`, the Potency result in experiment [1], in experiment [2], in experiment [18], in [19], in [16] and in [8] was “inactive” throughout. In addition, the Potency entry in [4], in [9], in [17], in [20], in experiment [5] and in experiment [10] was “inactive” in each case. The Potency result in experiment [6] and in experiment [7] was “inactive” in each case.
For `C=C1CC[C@H](O)C/C1=C\C=C1/CCC[C@]2(C)[C@@H]([C@H](C)CCCC(C)C)CC[C@@H]12`, in [3], the call was inactive. Besides, the Potency in [8] was 60.6 µM (active); in experiment [5], 24.3 µM (active). For the same molecule, the Potency result in [9], in experiment [10] and in experiment [6] was “inactive” in each case.
Consider `CCCCOC(=O)c1ccc(O)cc1`, for which the Potency entry in [1], in [2], in experiment [18], in [19], in experiment [16] and in experiment [8] was “inactive” in each case. Also, the Potency result in experiment [4], in [9], in experiment [17], in experiment [20], in experiment [5] and in experiment [10] was “inactive” each time. For the same molecule, in [6], the Potency result is “inactive”. In [7], the Potency is 27.3 µM (active).
As for `Nc1ccc([N+](=O)[O-])cc1O`, the result in experiment [3] was inactive. Moreover, the Potency entry in [8], in [4], in [9], in experiment [17], in experiment [20] and in [7] was “inactive” throughout. Moreover, the Potency entry in experiment [15] was “inactive”.
In the case of `C1=CC2C3C=CC(C3)C2C1` (stereo not given), the Potency result in experiment [1], in experiment [8], in [4], in [9], in experiment [5] and in [10] was “inactive” in each case. Moreover, the Potency entry in [7], in [12] and in experiment [15] was “inactive” in each case. The molecule was classed as inactive in experiment [3], in experiment [11], in experiment [13] and in experiment [14].
Turning to `Nc1ccc(O)c([N+](=O)[O-])c1`, the outcome in experiment [3] and in experiment [14] was inactive. Besides, the Potency result in experiment [8], in experiment [9], in experiment [5], in [10], in experiment [6] and in experiment [12] was “inactive” in each case. For the same molecule, the Potency result in experiment [15] is “inactive”. Further, in experiment [4], the Potency was 8.63 µM (active).
On to `CCN(Cc1c(F)cccc1Cl)c1c([N+](=O)[O-])cc(C(F)(F)F)cc1[N+](=O)[O-]`, for which the Potency result in [1], in experiment [8], in experiment [4], in experiment [10] and in [7] was “inactive” each time. In addition, the molecule was classed as inactive in experiment [3]. The Potency in [5] is 9.77 µM (active).
